# Tests used:
# Experiment in all cases: PBM binding z-score (relative to random genomic background probes); higher = stronger binding; sequences stand for … in GC…GCGATTGACAGCGTAGAATGAAGG
# [1] = system: RARb homodimer (NR concentration 270 nM)
# How it was run: (§1)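 Probes were double-stranded and carried 34-nt variable regions with direct-repeat seeds, single-nucleotide variants, half-site ablations and random human genomic background sequences, printed on custom Agilent 4×180K protein-binding microarrays. Arrays were incubated 1 h with ligand-free nuclear receptor dimers in PBS pH 7.4, 2% milk, 0.02% Triton X-100, 1 mM DTT, 0.2 mg/mL BSA and 0.4 mg/ml salmon testes DNA. Antibodies against each partner (one per run) detected binding, and scanned fluorescence was regression-normalized. Binding z-scores use the random background probes as reference.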
# [2] = system: RARg:RXRa (NR concentration 270 nM, RXRa partner concentration 90 nM)
# How it was run: as §1
# [3] = system: RARg homodimer (NR concentration 270 nM)
# How it was run: as §1
# [4] = system: RXRa DBDmut IVT, anti-RXR (DBD mutation: RXRa K156A/R161A, NR concentration 90 nM)
# How it was run: as §1
# [5] = system: RXRa homodimer (NR concentration 180 nM)
# How it was run: as §1
# [6] = system: THRa:RXRa (NR concentration 90 nM, RXRa partner concentration 90 nM)
# How it was run: as §1
# [7] = system: THRa homodimer (NR concentration 90 nM)
# How it was run: as §1
# [8] = system: VDR:RXRa (NR concentration 270 nM, RXRa partner concentration 90 nM)
# How it was run: as §1
# [9] = system: VDR homodimer (NR concentration 270 nM)
# How it was run: as §1
Sequence,PBM binding z-score [1],PBM binding z-score [2],PBM binding z-score [3],PBM binding z-score [4],PBM binding z-score [5],PBM binding z-score [6],PBM binding z-score [7],PBM binding z-score [8],PBM binding z-score [9]
CTAACTAGGTCACCAGGACAGTGAAGAGGTTGGA,3.4,4.69,5.53,1.67,3.98,3.51,2.16,2.06,0.856
CAGCCTAGGTGAGGGCCAGTATAGGAGGAACGTT,0.105,-0.107,0.177,-0.941,-0.128,0.00456,-0.223,-0.634,-0.734
CCTACTGGGCCAAGCTCATTGATCAGTCAAAGCA,-0.235,-0.314,-0.109,-0.384,-0.732,-0.704,-0.701,-0.667,-0.851
ATATGTAGGTGAGGGTCATTCAGAAAGTAGGGAA,3.13,3.24,3.06,1.67,3.67,2.56,1.31,3.42,2.76
CGTCCAAGGTCAGATAGGTCAGTGAATGCCGAGT,4.84,5.45,6.04,3.06,4.4,3.73,1.92,4.9,3.28
CCGAGTAGGTTACGATGGGGCATTCAGTGCGAAT,0.657,0.828,0.851,0.0778,0.63,1.08,-0.789,0.842,0.231
AGTCAAAGTTCAGGACGAGGTAATGTAAAGCACG,3.05,4.89,4.72,3.05,3.37,3.5,1.44,3.07,2.1
GCATACGGGTCAAAGGTTATAGCATGAATAGAAT,3.26,6.95,4.87,2.46,9.53,3.81,-0.445,5.37,1.56
CGTCCAACGTCAAGGTCAGTGAAAGAGACTCGAA,3.13,2.61,3.16,0.737,1.9,2.57,1.67,1.18,0.844
CGAACTAGGTCACCAGGACAGTGGAGAGGTTGGA,3.32,4.53,5.51,1.04,3.27,3.34,1.78,1.99,0.74
GGAACGGGGGCATTCGAGTTGATAGCATGGCGAT,1.62,2.68,2.39,3.78,2.47,4.15,1.09,5.52,4.57
CCGACTAGGTTACGAGGGGGCATTCAGTGCGAAT,2.21,2.97,2.26,1.5,1.62,3.52,0.757,4.96,3.12
CGAACTAGGTCAAAGGACAGTGATAGGCGACGTA,3.06,3.97,4.98,1.56,3.26,2.56,0.594,1.45,0.324
CGCACTAGGTCATTGACAGGACAGTGAATAGTAA,2.68,4.77,4.46,2.35,2.57,2.91,1.16,2.36,1.54
AGTCCAAGTTCACTAGGTAACGTAAGATTCAGCT,1.95,2.53,2.98,4.3,1.74,1.54,0.381,3.46,4.4
CCTAGCCGGCCAATCTGGGTCACTCAAGGCTTGA,2.25,1.14,1.24,-0.259,0.623,3.15,0.859,0.613,0.329
ATATGTAAGTTAGGGTCATTCAGAAAGTAGGGAA,3.04,4,3.02,2.47,5.33,4.05,2.85,4.5,3.96
CTATGTAGGTTAAGGGTGTCATTCAGTTTGAAAG,1.44,1.38,0.949,0.738,1.35,1.04,0.005,3.24,1.42
CGAACTAGGTCATAGGACAGTGAAAGGCGACGTA,2.66,3.62,3.88,1.21,3.11,2.64,0.357,1.47,0.417
CCTAGTTGGTCAGGAGGTCCCACACCGGATATGA,0.775,0.48,0.629,-0.686,0.0541,-0.131,0.411,0.0687,0.335
CCTAGCAGACCAATCTGGGTCACTCAAGGCTTGA,1.75,0.672,0.527,0.174,0.711,2.64,0.374,0.199,0.0917
CGAACTTGGTCAAAGGACAGTGAAAGGCGACGTA,1.3,1.24,1.69,-0.0652,0.736,0.657,-0.391,-0.101,-0.0452
CGAACTAGGTCAAAGGACAGTGTAAGGCGACGTA,3.11,4.01,4.55,1.32,3.01,2.9,0.826,1.58,0.391
CTCGAAAGGTCGGTTGAGGTCAGTATACGGATAA,4.41,4.95,4.93,1.63,4.02,5.26,3.23,6.09,3.44
CCCACTGGGGCAAAGGTTACCATACTCAGTACGA,2.15,3.57,1.81,-0.648,3.57,1.8,-0.0576,1.61,0.129
TCGAGTAGGTTACGGGGGCATTCACGGATGAAGA,2.05,3.38,2.31,1.78,3.16,2.86,1.23,3.95,2.93

Sequence,PBM binding z-score [1],PBM binding z-score [2],PBM binding z-score [3],PBM binding z-score [4],PBM binding z-score [5],PBM binding z-score [6],PBM binding z-score [7],PBM binding z-score [8],PBM binding z-score [9]
ACTAGAAGGCCAAGGGTCACTCAAGATTAGTCCG,3.97,4.79,4.33,0.883,4.57,2.87,0.528,3.26,1.92
CAAACTAGGTCACAGAGGTCGAAGTCCGTGCGTA,4.46,5.11,5.68,2.1,4.51,4.03,2,6.75,3.88
CCTTACGGGTCAAGGTTATACCACGGGTGGTACG,3.44,4.96,4.75,0.758,5.09,2.97,0.619,3.65,1.65
CGAACTAGTTCACCAGGACAGTGAAGAGGTTGGA,1.09,1.14,1.44,2.02,0.753,1.69,0.658,0.879,1.05
CCTACTGGGCCAATGTCATTGATCAGTCAAAGCA,0.109,0.114,0.0827,-0.907,-0.139,-0.112,-0.837,-0.366,-0.862
TCGAGTAGGTTACGGGGGCATTCATGGATGAAGA,2.23,3.37,2.71,1.74,2.93,2.63,1.13,3.71,3.57
CTTTACGGGTCAAGGTTATAGCACGGGTGGTACG,3.7,5.18,5.01,1.93,5.61,3.26,1.1,3.8,1.77
AGTCAAAGTTCATCTTGGTAACGTAAGATATGCT,4.03,5.43,5.84,4.52,4.52,2.03,-0.478,4.41,4.88
CGTCCAAGGGCAGCAGGTCAGTGAAAGCGACGTG,2.99,2.31,2.9,0.247,0.676,1.28,-0.115,0.17,0.0968
ACTCGGAGGATAAAGGTCAGAGCTACGCCAGTGA,3.89,4.72,4.44,0.655,4.43,2.69,0.203,2.36,0.801
AGACAAAGTTCAGGACGAGGTAACGTAAAGCACG,3.04,4.75,4.73,2.87,2.9,3.86,1.51,2.91,2.08
AAAATGAGGTTAAGATCAGGGAAACAGAATACAT,1.03,2.28,1.37,1.32,2.73,2.75,0.772,1.35,0.778
AGTCAAAGTTCATCAAGGTAACGTAAGATATGCT,3.86,5.57,5.96,4.57,4.81,3.8,1.23,5.55,4.97
CTATGTAGGTTAAGAGGGTCATTCAGTTTGAAAG,3.03,3.16,2.3,1.33,3.33,2.42,0.33,6.27,3.39
CGAACTAGGTCAAAGGACAGTGAAAGGCGACGTA,2.83,3.94,4.27,1.3,3.33,2.58,0.464,1.32,0.47
TCCAGTAGGTTACGGGGGCATTCAGGGATGAAGA,2.45,3.99,3.38,2.49,3.03,3.96,1.63,4.04,3.69
CCTCGGAGGACAGAAGGTCAGATCTGTCCGCTTT,3.49,3.26,3.53,0.421,2.01,2.25,0.0201,0.977,0.21
ATATGTAGCTTAGGGTCATTCAGAAAGTAGGGAA,2.97,3.71,2.73,2.16,4.87,4.07,3.15,4.27,3.71
TAGCCTAGGTCAGATCGGGGCAGTATACGCTATA,2.27,2.87,3.83,-0.173,1.6,4.07,0.0921,1.56,0.0728
TCGAGTAGGTTACCGGGGCATTCAGGGATGAAGA,1.09,1.01,0.946,-0.0634,0.997,2.25,0.104,0.816,-0.232
CGTCAAAGTTCAAGTTAACGTAACAGAAAGCAGC,4.24,5.84,6.77,4.89,5.38,2.3,-0.142,4.32,4.05
CTATGTATGTTAAGGGGGTCATTCAGTTTGAAAG,3.92,4.71,3.61,3.03,5.44,3.91,2.88,6.64,6.32
TATACAGGGTCTAAGGCCAGAGTACGAATGTCGA,0.78,0.921,1.04,0.336,0.544,1.05,0.535,0.486,1.12
CGAACTACGTCAAAGGACAGTGAAAGGCGACGTA,0.995,0.411,0.951,-0.164,0.202,0.0886,-0.314,-0.443,-0.351
TTACAAAGGTGAAAGGTCGTTGATGCACGCCTTG,3.48,5.85,3.31,1.05,7.68,3.11,0.398,4.35,1.64
ATATGTAGGTTAGGTTCATTCAGAAAGTAGGGAA,1.29,1.47,1.35,3.43,2.17,1.8,0.787,4.01,5.47
